# Compound activity from PubChem.
# The entries come from a sample that favours hits as a whole.
# nsP2pro inh: Primary qHTS for inhibitors of NSP2Pro chikungunya virus (CHIKV); Potency, µM (top dose mostly 24.9 µM), for inactives: top-dose activity change, negative = inhibition, hits mostly inhibitors; AID 1964107, 2024; Polyprotein P1234 (Chikungunya virus (strain S27-African prototype)), Q8JUX6; FRET peptide cleavage, nsP2pro, fluorescence 1 h; hit rate 1.1% among 31,000; further: nearly all actives have a fitted effect of over 60% in size
#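 FRET cleavage of 2.5 uM peptide 2 by 150 nM CHIKV protease domain at pH 8.0 (Tris, Tween 20). Compounds at 7 concentrations (up to 25 uM) preincubated 15 min. Fluorescence read after 1 h at room temperature.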
# nsP2 cell sec: Secondary cell base assay for inhibitors of NSP2Pro Chikungunya virus (CHIKV); shares compounds with nsP2pro inh; cell-based CHIKV nsP2 protease reporter assay; Potency, µM (doses to about 51.1 µM), for inactives: at the highest dose activity change, negative = inhibition, most hits filed as inhibitors; hit rate 10% among 450; AID 1964100, 2024; further: nearly all actives have a fitted effect of over 70% in size
# CHIKV NSP2 FL: Selectivity profile for inhibitors of NSP2Pro chikungunya virus (CHIKV): Full length NSP2 enzyme counterscreen (CHIKV-NSP2); hit rate 39% among 410; Potency, µM (top dose mostly 50.7 µM), for the others: at the top dose activity change, negative = inhibition, actives largely listed as inhibitors; Full-length CHIKV NSP2 protease enzymatic counterscreen; shares compounds with nsP2pro inh; further: nearly all actives have a fitted effect of over 65% in size
# Furin counter: Selectivity profile for inhibitors of NSP2Pro chikungunya virus (CHIKV): Human furin counterscreen; shares compounds with nsP2pro inh; Recombinant human furin enzymatic counterscreen, fluorogenic substrate; Potency, µM (top dose mostly 50.6 µM), inactives show top-dose activity change, negative = inhibition, hits mostly inhibitors; AID 1964102, 2024; hit rate 6% among 410
# Target sequence (P09958 whole entry, looked up): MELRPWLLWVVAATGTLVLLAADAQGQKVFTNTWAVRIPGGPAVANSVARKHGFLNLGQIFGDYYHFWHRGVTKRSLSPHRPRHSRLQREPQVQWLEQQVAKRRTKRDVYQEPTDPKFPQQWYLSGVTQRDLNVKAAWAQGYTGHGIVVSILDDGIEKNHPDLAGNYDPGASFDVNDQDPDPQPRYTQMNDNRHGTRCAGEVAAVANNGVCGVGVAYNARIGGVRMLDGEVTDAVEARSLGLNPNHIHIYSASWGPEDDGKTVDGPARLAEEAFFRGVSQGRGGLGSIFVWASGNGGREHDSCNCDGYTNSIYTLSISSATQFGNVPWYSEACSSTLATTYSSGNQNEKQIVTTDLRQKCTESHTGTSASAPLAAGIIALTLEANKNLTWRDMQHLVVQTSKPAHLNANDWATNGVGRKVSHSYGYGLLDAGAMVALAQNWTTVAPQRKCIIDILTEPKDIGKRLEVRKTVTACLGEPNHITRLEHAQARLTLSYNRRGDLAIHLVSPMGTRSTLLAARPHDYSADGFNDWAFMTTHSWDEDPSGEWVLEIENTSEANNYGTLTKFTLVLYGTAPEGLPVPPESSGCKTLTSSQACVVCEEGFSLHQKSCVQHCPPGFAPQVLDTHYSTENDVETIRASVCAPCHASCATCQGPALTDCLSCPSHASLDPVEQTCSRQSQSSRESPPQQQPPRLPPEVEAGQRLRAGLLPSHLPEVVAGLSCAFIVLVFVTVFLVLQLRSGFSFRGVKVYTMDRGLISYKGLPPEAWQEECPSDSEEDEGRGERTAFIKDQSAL
# nsP2 NS23 pep: Selectivity profile for inhibitors of NSP2Pro chikungunya virus (CHIKV): Endogenous NS2/3 peptide Counterscreen. shares compounds with nsP2pro inh. Purified CHIKV nsP2 protease, endogenous NS2/3 peptide cleavage. Potency, µM (top dose mostly 51 µM), inactives show at the highest dose activity change, negative = inhibition, usual class: inhibitors. hit rate 34% among 410; further: nearly all actives have a fitted effect of over 55% in size
# Papain counter: Selectivity profile for inhibitors of NSP2Pro chikungunya virus (CHIKV): Papain Counterscreen | hit rate 5% among 410 | AID 1964104, 2024 | Potency, µM (series often up to 51 µM), for inactives: at the highest dose activity change, negative = inhibition, actives largely listed as inhibitors | shares compounds with nsP2pro inh | purified papain protease activity, enzymatic inhibition
# nsP2pro confirm: Confirmatory qHTS for inhibitors of NSP2Pro chikungunya virus (CHIKV); shares compounds with nsP2pro inh; CHIKV nsP2 protease enzymatic activity, qHTS; Potency, µM (titrated, usually from 25.5 µM), inactives show top-dose activity change, negative = inhibition, actives largely listed as inhibitors; hit rate 43% among 410; AID 1964105, 2024; further: nearly all actives have a fitted effect of over 75% in size
# HCV NS3 counter: Selectivity profile for inhibitors of NSP2Pro chikungunya virus (CHIKV): NS34A-HCV Counterscreen | shares compounds with nsP2pro inh | HCV NS3/4A protease biochemical counterscreen | Potency, µM (titrated, usually from 50.9 µM), hits mostly inhibitors | hit rate 20% among 410; further: nearly all actives have a fitted effect of over 55% in size
# Starred values were filed as active, the others as inactive; i = inactive; ? = inconclusive; ! = not active in a repeat; [ ] = remark or other dose. The call rests on the fitted dose curve. On the % scale 0 is the no-effect control and ±100 the full control effect; potency means the concentration at half of the fitted maximal effect.
SMILES,nsP2pro inh,others
COc1ccc(CN2C(=O)[C@@H]3C[C@@H](O)CN3C3(CN(C)C3)C2=O)cc1,-3%[39.2 µM],
CCN(CC)C(=O)[C@@H]1CCC[C@@H](NC(C)=O)CN(C)C(=O)C1,-7%[39.2 µM],
CCN1Cc2ccccc2NC(=O)C12CCNC2 (centres undefined),8.9µM*,nsP2 cell sec=?;CHIKV NSP2 FL=6.4µM*;Furin counter=-22%;nsP2 NS23 pep=14µM*;Papain counter=-4%;nsP2pro confirm=8.9µM*;HCV NS3 counter=3.6µM*
O=c1c(C2CCCCC2)ccc2n1C[C@H]1C[C@@H]2CN(S(=O)(=O)c2ccccc2)C1,1%[39.2 µM],
CCOc1ccc(N(CC(=O)Nc2ccc3c(c2)OCO3)S(=O)(=O)c2ccccc2)cc1,-18%,
COc1ccc2c(Sc3ccc(C)cc3)c(C(=O)NCC(C)c3ccccc3)[nH]c2c1 (centres undefined),-22%,
CN(C)C1CCN(Cc2cc(COCc3ccccc3)c3cccnc3c2O)C1 (centres undefined),i,
CCOC(=O)c1c(NC(=O)COc2ccccc2)sc(C(C)=O)c1C,20%,
COCC1CN(Cc2ccc(OC(F)(F)F)cc2)CC12CCNCC2 (centres undefined),36%,
NS(=O)(=O)c1cc2c(cc1Cl)NC(CSCc1ccccc1)=NS2(=O)=O,0%,
CC(=O)c1ccc(N2CCN(c3ccc(NC(=O)c4ccc(F)cc4)cc3C(=O)O)CC2)cc1,36%,
CCN1CCCC1CNC(=O)c1cc(S(=O)(=O)CC)c(N)cc1OC (centres undefined),-7%,
OC1CCOC2(CCN(Cc3cccnc3)CC2)C1 (centres undefined),-1%,
CCn1cc(C(=O)N2C[C@@H](COC)[C@H](C(=O)NC)C2)cn1,-1%,
O=C(Nc1nc(-c2ccccc2)cs1)c1ccccc1,-2%,
COc1ccc(CNC(=O)C[C@@H]2C[C@H]3O[C@H](CNC4CCNCC4)[C@@H](O)[C@H]3O2)cc1,-4%[39.2 µM],
O=C1c2ccccc2-c2nc3nnnn3nc21 (tested in a mixture with another compound),?,nsP2 cell sec=?;CHIKV NSP2 FL=?;Furin counter=-19%;nsP2 NS23 pep=0.92µM*;Papain counter=-23%;nsP2pro confirm=?;HCV NS3 counter=i
O=C1CO[C@H]2CN(c3ncccn3)C[C@H]2N1CC1CCCCC1,2.2µM*,nsP2 cell sec=-5%;CHIKV NSP2 FL=-2%;Furin counter=?;nsP2 NS23 pep=24µM*;Papain counter=-1%;nsP2pro confirm=3.7µM*;HCV NS3 counter=9.4µM*
CCCn1c(C)cnc1CCNC(=O)CC1CCN(C(C)=O)CC1,i,
Cc1ccc(N[S+](=O)([O-])c2cc3c(cc2CCc2ccccc2)NC(=O)CO3)cc1C,i,
Cc1cnn(-c2ccccc2)c1NC(=O)COCc1ccccc1,19%,
CCCSc1nc(N[C@@H]2C[C@H]2c2ccc(F)c(F)c2)c2nnn([C@@H]3C[C@H](OCCO)[C@@H](O)[C@H]3O)c2n1,93%,
O=C(NC1CCCc2c1cnn2-c1ccc(F)cc1F)c1ccccn1 (centres undefined),7.9µM*!,nsP2 cell sec=9%;CHIKV NSP2 FL=-2%;Furin counter=-1%;nsP2 NS23 pep=15%;Papain counter=-5%;nsP2pro confirm=12%;HCV NS3 counter=i
Cc1cccc(N2CCN(C(=O)Cn3nc(C)c4sc5ccccc5c4c3=O)CC2C)c1 (centres undefined),-9%,
CC(C)COC(=O)N1[C@@H](c2ccco2)[C@@H](CO)C[C@]12CCCCNC2=O,?,nsP2 cell sec=2%;CHIKV NSP2 FL=-15%;Furin counter=-10%;nsP2 NS23 pep=?;Papain counter=-4%;nsP2pro confirm=-18%;HCV NS3 counter=?
SMILES,nsP2pro inh,others
O=C(Nc1ccc(-c2nc3ccccc3[nH]2)cc1)c1ccc2n[nH]nc2c1,i,
COc1ccc(C[C@H](C)NC[C@@H](O)c2ccc(O)c(NC=O)c2)cc1,12%,
CCCCC1C(=O)N(c2ccccc2)N(c2ccc(O)cc2)C1=O (centres undefined),8.8µM*,nsP2 cell sec=?;CHIKV NSP2 FL=21µM*;Furin counter=-13%;nsP2 NS23 pep=6.5µM*;Papain counter=-12%;nsP2pro confirm=8µM*;HCV NS3 counter=i
COc1ccccc1NC(=O)C1=C(C)Nc2nc(SCc3ccccc3Cl)nn2C1c1ccncc1 (centres undefined),-19%,
CCn1cc(C(=O)NCc2ccccc2)c(=O)c2cc(S(=O)(=O)N3CCc4ccccc4C3)ccc21,3%,
C=C(CCO[C@@H]1O[C@H](CO)[C@@H](O)[C@H](O)[C@H]1O)C(=O)O,?,nsP2 cell sec=-5%;CHIKV NSP2 FL=-4%;Furin counter=6%;nsP2 NS23 pep=0%;Papain counter=-2%;nsP2pro confirm=1%;HCV NS3 counter=i
Cc1cc(C)nc(NC(=S)N2CCN(c3ccc(Cl)nn3)CC2)c1,-9%,
CC(C)(C)OC(=O)NCc1nnc(-c2cc3ccccc3[nH]2)o1,3%,
CCC(C)/C=C(C)/C=C/C1=CC2=C(Cl)C(=O)C(C)(OC(C)=O)C(=O)C2=CN1CCCCC(N)C(=O)O (centres undefined),-21%[10 µM],
C=C1C(=O)OC2/C=C(\CO)CC/C=C(\C=O)C(O)C(OC(=O)C(C)CC)C12 (centres undefined),-6%,
O=C(Nc1ccc(Cl)c(S(=O)(=O)N2CCOCC2)c1)c1ccccc1,-5%,
COc1ccc(-c2csc(NC(=O)[C@H]3CCCCN3S(=O)(=O)c3ccc(C)cc3)n2)cc1,2%,
Fc1ccc(-c2nc(C3CCNCC3)sc2-c2ccnc(NC3CC3)n2)cc1,13%,
